Where “and” joins values, the source holds several entries; their conditions need not be identical. Identical values can stand only once. About 83,000 compounds went through this panel and 20% of them were active in at least one assay; those are over-represented in the sample as a whole.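 Testing used 96-well plates and a 48-hour single-concentration exposure. Example: -40 means 40% of the starting cells died.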 A number with no mark means an inactive call. Calls of active or inactive are those of the source. The calls were made as follows: active = growth percent below 10; inactive = the rest.
The compounds below were run on HL-60(TB) leukemia (assay: NCI-60 one-dose screen, 48 h (100 = growth as untreated, 0 = no growth, -100 = all killed)). Settings: 10 µM unless noted.

SMILES | growth
COc1ccc(CCn2cnn3c(=O)c4ccccc4nc3c2=O)cc1OC | 92.4% and 103%
COc1cc(NC(=O)Nc2cnc(Nc3ccc(N4CCOCC4)cc3)nc2Oc2cccc(OC)c2)cc(OC)c1 | 22.8%
O=c1c2cc(F)ccc2sc2c(NCCN3CCCCC3)nc3ccccc3c12 | 57%
CCN(CC)CCOc1ccc(-c2c(-c3ccccc3)c(=O)oc3ccccc23)cc1 | 107%
COc1cc(NC(=O)CCl)ccc(=O)c1 | 77.1%
C=C(C)[C@@H]1CC[C@]2(C(=O)N[C@H](CO)Cc3ccccc3)CC[C@]3(C)[C@H](CC[C@@H]4[C@@]5(C)CCCNC(C)(C)[C@@H]5CC[C@]43C)[C@@H]12 | -73.3% (active)
COc1ccc(Cn2c(Br)c3c(c2-c2cc(OC)c(OC)c(OC)c2)CCc2sc(NC(C)=O)nc2-3)cc1 | 15.2%
OB(O)c1cccc(-c2nc3ccc4[nH]ncc4c3c3c2CCCC3)c1 | 32.6%
COc1ccc(Cn2cc(Cn3c(=O)c(-c4nc5ccccc5[nH]4)cc4ccccc43)nn2)c(OC)c1OC | 7.75% (active)
